Tau fibril ThT – inhibitors of human tau fibril formation, thioflavin T binding | P10636 | recombinant tau K18 P301L, heparin-induced fibrillization, ThT fluorescence | Potency, µM (series often up to 57.4 µM), inactives show top-dose activity, negative = inhibition, actives largely listed as inhibitors | 270,000 compounds, 2.1% hits | AID 1460; also: potency is read from the fitted curve at half-maximal effect; nearly all actives have a fitted effect of over 55% in size
Target sequence (P10636 561-689 P618L limits assumed): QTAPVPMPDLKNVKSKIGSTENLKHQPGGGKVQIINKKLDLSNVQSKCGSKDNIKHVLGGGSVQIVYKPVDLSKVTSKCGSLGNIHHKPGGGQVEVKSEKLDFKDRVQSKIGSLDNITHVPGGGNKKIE
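K18 P301L tau (15 uM + 0.24 uM Alexa 594-tagged), heparin 20 uM, NaOAc pH 7, 6 h 37 C; ThT 30 uM, 1 h RT, ex 450/em 510 nm.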
Tau FP inhib – blocks human tau fibril formation measured by polarization; P10636; 280,000 compounds, 0.39% hits; Potency, µM (series often up to 57.7 µM), for inactives: at the highest dose activity, negative = inhibition, hits mostly inhibitors; K18 P301L tau heparin fibrillization, Alexa594 FP, 6 h; also: potency is read from the fitted curve at half-maximal effect; nearly all actives have a fitted effect of over 55% in size
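Recombinant K18 P301L […], labeled with Alexa 594 at 0.24 uM over 15 uM unlabeled; heparin inducer 20 uM final; 37 C, 6 hr; FP endpoint.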
Coupling enz – counter-screen for Giardia aldolase inhibitors: coupling enzyme system. activity change, negative = inhibition, % at 58.2 µM, hits read low. 290,000 compounds, 0.67% hits. coupling enzyme system counterscreen, AmpLite Red fluorescence; in the data active = activity change below about -30%
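Activity here indicates interference with the coupling reaction, not aldolase inhibition. Compounds at 57.5 uM final met coupling enzymes for 10 min at RT; substrate and AmpLite Red detection followed, with a 525/598 nm fluorescence read after 20 min.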
Tau fluor cs – counter-screen for tau fibril formation inhibitors; tau K18 P301L Alexa594 fluorescence, heparin fibrillization; 280,000 compounds, 0.93% hits; Potency, µM (highest dose often 57.7 µM), inactives show at the top dose activity change, negative = decrease; also: potency is read from the fitted curve at half-maximal effect; nearly all actives have a fitted effect of over 55% in size
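Human tau K18 P301L (15 uM unlabeled, 0.24 uM Alexa 594-labeled) in 100 mM sodium acetate pH 7 with 20 uM heparin, 6 hr at 37 C. ThT 30 uM added, 1 hr ambient; Alexa 594 FP and total fluorescence read at 555/632 nm.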
USP1-UAF1 inh – inhibitors of human USP1/UAF1 deubiquitinase. Potency, µM (titrated, usually from 57.1 µM), for the others: at the top dose activity change, negative = inhibition, usual class: inhibitors. O94782. AID 743255. recombinant USP1/UAF1, Ub-Rhodamine cleavage fluorescence. 390,000 compounds, 0.23% hits; also: potency is read from the fitted curve at half-maximal effect; nearly all actives have a fitted effect of over 60% in size
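High-throughput fluorogenic screen: 1nM USP1/UAF1 complex, Ub-Rho substrate 150nM final, 50mM HEPES pH 7.8 with 0.5mM EDTA, 0.1 mg/ml BSA, 1mM TCEP and 0.01% Tween-20.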
Starred values were filed as active, the others as inactive; ? = inconclusive; . = no result given; [ ] = dose if it differs, or a comment. Rows were chosen to be rich in hits. Some 2.3% of all compounds tested hit in one or more screens of this group. Unless noted, calls follow the shape of the dose curve; as a rule, active = well fitted curve in the direction sought with a large enough effect; inconclusive = small, poorly fitted or top-dose-only effect, or another doubt; inactive = no such curve, though single readings can be large; an effect the other way counts as inactive or inconclusive. % is scaled to controls: 0 for no effect and ±100 for the full control effect.

SMILES	Tau fibril ThT	Tau FP inhib	Coupling enz	Tau fluor cs	USP1-UAF1 inh
C=CCN1C(=O)/C(=c2\sc3nc(=O)c(Cc4ccc(OC)c(OC)c4)nn3c2=O)c2ccccc21	28.2µM*	?	6.2	-29.9%	-16.4%
NS(=O)(=O)c1ccc(Nc2ccc([N+](=O)[O-])c3nonc23)cc1	15.8µM*	-11.4%	-32.8*	-21.8%	?
NS(=O)(=O)c1ccc(N/N=C/c2ccc(O)c(O)c2O)c([N+](=O)[O-])c1	2µM*	5.01µM*	-46.3*	2µM*[quencher]	?
COc1ccc(Nc2nc3ccccc3s2)cc1	12.6%	4.1%	-5.3	14.1%	-23.9%
O=C(O)CCC/C=C\C[C@H]1C(=O)C[C@@H](O)[C@@H]1/C=C/[C@@H](O)CCc1ccccc1	-5.2%	-6.4%	1.1	-5.8%	.
COC(=O)c1cc(NC(=O)CN(c2ccccc2)S(=O)(=O)N(C)C)ccc1Cl	-16.0%	-14.8%	.	?	-32.7%
COc1ccc(/C=C/C(=O)c2cc(O)ccc2O)cc1	14.1µM*	?	0.2	14.1µM*[quencher]	.
COc1ccc(CNS(=O)(=O)c2cc(C(=O)Nc3cc(Cl)cc(Cl)c3)ccc2F)cc1	7.6%	3.55µM*	.	3.55µM*[quencher]	-19.2%
O=c1cc(-c2ccc(O)c(O)c2)oc2ccccc12	17.8µM*	?	-20.4	?	.
Cc1ccc2c(c1)c(=O)c1c3n2CCN(C(=O)CCl)C3CC1 (centres undefined)	14.1µM*	?	-42.2*	?	31.6µM*
O=C(NCc1ccccc1)c1ccc2c(=O)[nH]c3c(C(=O)NCC4CCCO4)sc(=S)n3c2c1 (centres undefined)	14.1µM*	11.4%	4.3	?	-16.7%
CCOC(=O)c1c(C)[nH]c(C)c1S(=O)(=O)N(C)CC(=O)Nc1cccc(Cl)c1C	1.5%	-7.3%	.	-2.3%	-22.6%
COc1cc(N/N=C(\C)c2ccc(O)c(C)c2)nc(-c2ccccc2)n1	?	?	-3.3	8.91µM*[quencher]	-25.4%
Cc1cc2c(c(=O)o1)[C@H](O)[C@H]1O[C@@H]1C2=O	?	10.4%[11.6 µM]	1.5	-27.4%[11.6 µM]	.
N#C/C(=N/Nc1ccc(OC(F)(F)F)cc1)C(N)=S	6.31µM*	3.9%	3.0	?	-27.2%
O=C1c2ccccc2C(=O)c2c1cccc2N(CCO)CCO	.	.	-20.2	.	-33.3%
COCCN=c1scc(-c2ccc3c(c2)NC(=O)CO3)n1/N=C(\C)c1ccc(O)cc1	14.1µM*	?	2.5	14.1µM*[quencher]	-8.6%
O=S(=O)(Nc1cc(Sc2cccc3cccnc23)c(O)c2ccccc12)c1ccc(F)cc1	12.6µM*	28.2µM*	-53.5*	14.1µM*[quencher]	-22.6%
CCCCNC(=O)C1=C(N)C(C(=O)Nc2ccc(C)c(S(=O)(=O)N3CCCCC3)c2)SC1=Nc1ccc(C)cc1C (centres undefined)	-12.4%	-4.9%	-0.9	?	-5.6%
Cc1ccc2oc(C(=O)Nc3ccc(S(=O)(=O)N(C)c4ccccc4)cc3)cc(=O)c2c1	-5.8%	?	.	?	?
CN(C)c1ccc(/C=N/N2C(=S)SC(C)(C)C2N(O)C(=O)Nc2ccc([N+](=O)[O-])cc2)cc1 (centres undefined)	17.8µM*	5.6%	0.3	11.2µM*[quencher]	-12.0%
O=C(/C=C\Nc1ccc2c(c1)OCO2)c1ccc(Cl)s1	2.82µM*	-4.0%	1.6	-17.0%	-9.5%
COc1ccc(C=NNc2ccc([N+](=O)[O-])cc2S(=O)(=O)Nc2ccccc2C(=O)O)cc1OC	.	.	.	.	-10.7%
Oc1ccc(-c2csc(-c3c[nH]c4ccccc34)n2)c(O)c1	6.31µM*	?	1.1	10µM*[quencher]	-1.5%
Cc1ccc(NS(=O)(=O)c2cc(C(=O)Nc3cccc([N+](=O)[O-])c3)ccc2C)cc1	4.3%	10.4%	-7.9	?	-10.5%
COc1ccc(Cl)cc1NC(=O)c1cnc2sc(N3CCOCC3)nn2c1=O	-1.7%	-4.6%	.	-5.4%	25.0%
CCc1ccc(NC(=O)C(=O)NCC(c2cccnc2)N2CCc3ccccc3C2)cc1 (centres undefined)	?	-10.0%	.	?	-23.5%
CC(=O)Nc1ccc(N=Nc2ccccc2)cc1	12.6µM*	0.5%	-0.1	-5.7%	-7.2%
O=C(COc1ccc(-n2cnnn2)cc1)Nc1cc(Cl)cc(Cl)c1	.	.	.	.	-5.1%
